Experimental data taken from PubChem BioAssay.
“And” between values parts separate entries of the source, which are not always exact repeats. Identical values can stand only once. The source made the active and inactive calls. Cut-off read from the data, not from the text of the source, unless noted: active = parasite load remaining mostly below about 12% (no sharp cut-off); inactive = mostly above about 10%.

Assays:
[1] = liver-stage malaria parasite growth inhibition, primary screen, cell-based, HepG2, luciferase luminescence, HepG2 viability (AID 624349);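 note: 100% = mean of DMSO negative control wells on the same plate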; details: P. berghei liver stage in HepG2, luciferase luminescence, concentration not given here; parasite load remaining: stronger effect = lower value; viability: measured here: HepG2 viability without parasites
[2] = stimulators of nuclear beta-catenin in C2C12, primary screen, imaging, WNT3A-conditioned medium, mouse C2C12, NPC library (AID 1117326; in the data active = nuclear beta-catenin stimulation mostly above about 4.2%, no sharp cut-off; inactive = mostly below about 10%; note: reference of the scale not given here); details: stronger effect = higher value
[3] = stimulators of insulin release from INS-1E, primary screen, cell-based, 5 mM glucose, NPC library (AID 1117329;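 active = compound raises insulin release from rat beta cells at 5 mM glucose, no numeric limit stated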; note: reference of the scale not given here); details: rat INS-1E insulin secretion, at 10 µM, stronger effect = higher value
[4] = growth inhibition of GSK3B-pretreated HCT116 cells – cell-based, CellTiter-Glo, 0.2 to 20 µM (AID 1117336;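 active = compounds lowering colon cancer cell viability after pretreatment blocking the GSK3B kinase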); details: HCT116 viability after GSK3B inhibitor, at 20 µM, stronger effect = higher value
[5] = inhibition of endothelial tube formation, primary screen, imaging, VEGF stimulated, CD31 staining, tube area, NPC library (AID 1117340;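 active = compound that reduces growth-factor-driven endothelial tube area in a mixed cell culture, no cutoff stated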); details: VEGF-stimulated ADSC/ECFC co-culture, at 10 µM, stronger effect = higher value
[6] = glucagon-like peptide 1 release enhancers, primary assay, NCI-H716 cell line, NPC library (AID 1117341;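 active = compound raises GLP1 secretion from the human gut endocrine cells, with no numeric limit stated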; note: reference of the scale not given here); details: NCI-H716 cells, at 10 µM, stronger effect = higher value
[7] = HCT116 colon cancer cell growth inhibition, primary screen, CellTiter-Glo luminescence, NPC library (AID 1117342;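 active = compounds that lower survival of HCT116 colon cancer cells in the luminescence readout, no numeric limit stated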); details: at 20 µM (top of the series)
[8] = CellTiter-Glo luminescent readout of SW480 viability loss, NPC library primary (AID 1117343;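 active = compounds that lower viability of the colon cancer cells in the luminescence readout, with no numeric limit stated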); details: CellTiter-Glo luminescence; at 20 µM (top of the series)
[9] = decreased DLD-1 cellular survival, CellTiter-Glo luminescent readout, NPC compound collection, primary HTS (AID 1117346;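 active = compounds that lower survival of DLD-1 colon cancer cells in the luminescence readout, no cutoff given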); details: DLD-1 viability, CellTiter-Glo luminescence; at 20 µM (top of the series)
[10] = biological target: 6-phosphogluconate dehydrogenase, decarboxylating (Homo sapiens) (UniProt P52209); experiment: 6PGD enzyme inhibitors, primary screen, biochemical, human, recombinant enzyme, NADPH absorbance (AID 1159550;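 active = at least 20% inhibition of 6-phosphogluconate dehydrogenase activity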); details: recombinant 6PGD, NADPH absorbance 341 nm; at 10 µM; stronger effect = higher value
Chain of 6-phosphogluconate dehydrogenase, decarboxylating (Homo sapiens) (P52209 whole entry, looked up): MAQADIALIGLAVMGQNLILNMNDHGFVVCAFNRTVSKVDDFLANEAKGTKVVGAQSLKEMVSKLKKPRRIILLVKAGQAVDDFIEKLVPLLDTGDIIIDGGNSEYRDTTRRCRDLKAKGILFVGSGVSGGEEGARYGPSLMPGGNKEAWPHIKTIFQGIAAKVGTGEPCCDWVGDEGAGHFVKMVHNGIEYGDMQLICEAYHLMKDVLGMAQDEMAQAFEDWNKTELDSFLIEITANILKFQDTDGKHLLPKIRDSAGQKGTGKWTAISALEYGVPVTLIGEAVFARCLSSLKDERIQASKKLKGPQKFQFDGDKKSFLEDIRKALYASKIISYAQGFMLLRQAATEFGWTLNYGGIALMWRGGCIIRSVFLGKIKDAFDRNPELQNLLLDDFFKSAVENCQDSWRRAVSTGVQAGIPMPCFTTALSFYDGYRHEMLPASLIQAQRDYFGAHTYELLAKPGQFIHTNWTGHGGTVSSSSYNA

| SMILES | parasite load remaining [1] | viability [1] | nuclear beta-catenin stimulation ([2]; at 10 µM) | nuclear beta-catenin stimulation ([2]; stimulation, at 2 µM) | insulin secretion stimulation [3] | viability decrease [4] | tube area decrease [5] | GLP1 secretion stimulation [6] | inhibition of viability [7] | viability decrease (inhibition) [8] | viability decrease (inhibition) [9] | inhibition [10] |
| --- | --- | --- | --- | --- | --- | --- | --- | --- | --- | --- | --- | --- |
| NC(=O)c1ccccc1O | 47.6% (inactive) and 47.5% (inactive) | 78.6% and 92.9% | 0.9% (inactive) | 0.5% | -0.8% (inactive) | 5.6% (inactive) | -13.1% (inactive) | 0.3% (inactive) | 10.6% (inactive) | 27.7% (inactive) | 0.25% (inactive) | -8.81% (inactive) |
| CCC(=O)O[C@H]1[C@H](O[C@@H]2[C@@H](C)[C@H](O[C@H]3C[C@@](C)(OC)[C@@H](O)[C@H](C)O3)[C@@H](C)C(=O)O[C@H](CC)[C@@](C)(O)[C@H](O)[C@@H](C)C(=O)[C@H](C)C[C@@]2(C)O)O[C@H](C)C[C@@H]1N(C)C | 85.6% (inactive) and 40.4% (inactive) | 67.9% and 93.1% | 0.6% (inactive) | -0.8% | -1.7% (inactive) | -28.1% (inactive) | 5.5% (inactive) | -0.1% (inactive) | 3.15% (inactive) | 13.9% (inactive) | -12.4% (inactive) | 1.5% (inactive) |
| CCOC(=O)c1ccc(N)cc1 | 108% (inactive) and 105% (inactive) and 49.4% (inactive) | 103% and 76.4% and 98.1% | 0.3% (inactive) | 1.2% | -1% (inactive) | 5.65% (inactive) | 4% (inactive) | -0.6% (inactive) | 7.6% (inactive) | 87.8% (active) | 18.2% (inactive) | -17.7% (inactive) |
| CC(N)C(=O)OC(C)(C)Cc1ccc(Cl)cc1 (stereo not drawn) | 159% (inactive) | 87.1% | 8% (inactive) | 3.3% | 4.8% (inactive) | 7.1% (inactive) | -6.7% (inactive) | 5.8% (inactive) | 50% (active) | 13.1% (inactive) | 20.6% (inactive) | -7.62% (inactive) |
| CC(=O)OCC1=C(C(=O)O)N2C(=O)[C@@H](NC(=O)CSc3ccncc3)[C@H]2SC1 | 79.7% (inactive) and 64.8% (inactive) | 79.3% and 105% | -0.8% (inactive) | 1.1% | 0.9% (inactive) | 14.8% (inactive) | -9.7% (inactive) | -1.1% (inactive) | 5.07% (inactive) | 13.8% (inactive) | -15.1% (inactive) | 3.03% (inactive) |
| Nc1nc(=S)c2[nH]cnc2[nH]1 | 146% (inactive) and 64.9% (inactive) | 48.2% and 41.8% | 14.8% (inactive) | 6.2% | -2% (inactive) | 47.4% (active) | 104% (active) | 1.9% (inactive) | 96.4% (active) | 101% (active) | 52.9% (active) | 4.15% (inactive) |
| CCC(=O)c1c(O)cc(O)cc1O | 100% (inactive) | 70.3% | 1.8% (inactive) | 2% | 3.7% (inactive) | -16.4% (inactive) | 4.6% (inactive) | -2% (inactive) | 21.1% (inactive) | 21.5% (inactive) | 2.4% (inactive) | 8.94% (inactive) |
| Oc1ccc(Cl)c2cccnc12 | 109% (inactive) and 39.2% (inactive) | 67.1% and 81.7% | 26.2% (inactive) | 2.1% | -2.1% (inactive) | 57.1% (active) | 11.9% (inactive) | -5.7% (inactive) | 32.7% (inactive) | 84.4% (active) | 43.6% (inactive) | 10.3% (inactive) |
| Cc1cc2nc3c(=O)[nH]c(=O)nc-3n(C[C@H](O)[C@H](O)[C@H](O)CO)c2cc1C | 147% (inactive) | 99.8% | 4.5% (inactive) | 2.2% | 0.9% (inactive) | -45.7% (inactive) | 36.1% (inactive) | -0.4% (inactive) | 0.1% (inactive) | 11.1% (inactive) | -5.4% (inactive) | -2.13% (inactive) |
| COc1ccc(C(=O)CC(=O)c2ccc(C(C)(C)C)cc2)cc1 | 168% (inactive) and 61% (inactive) | 84.8% and 202% | -0.4% (inactive) | 3% | 1.3% (inactive) | -88.8% (inactive) | -15.2% (inactive) | -3.2% (inactive) | 15.8% (inactive) | 18.1% (inactive) | 16.6% (inactive) | -0.365% (inactive) |
| O=C(O)c1cc(=O)c2ccccc2o1 | 136% (inactive) | 95.8% | -0.2% (inactive) | 0.2% | -2.1% (inactive) | -1.35% (inactive) | -2.1% (inactive) | 3.7% (inactive) | -9.2% (inactive) | 6.8% (inactive) | 1.75% (inactive) | -2.11% (inactive) |
| CC1(C)S[C@@H]2[C@H](NC(=O)C(C(=O)O)c3ccccc3)C(=O)N2[C@H]1C(=O)O (stereo partly drawn) | 87.5% (inactive) and 61.7% (inactive) | 75.2% and 98.9% | -0.3% (inactive) | -0.3% | -0.6% (inactive) | -17.4% (inactive) | -10.8% (inactive) | -0.3% (inactive) | -4.4% (inactive) | -13% (inactive) | -17.8% (inactive) | -9.55% (inactive) |
| C[C@@](Cc1ccc(O)c(O)c1)(NN)C(=O)O | 47.3% (inactive) | 129% | -1.9% (inactive) | -0.3% | 0.3% (inactive) | 48.3% (inactive) | -3.9% (inactive) | -1.3% (inactive) | 27.4% (inactive) | 88.8% (active) | 11.7% (inactive) | -4.83% (inactive) |
| Oc1ccc(Cl)cc1Cc1cc(Cl)ccc1O | 11.8% (inactive) | 65.1% | 10.6% (inactive) | 5.8% | -0.9% (inactive) | 100% (active) | 109% (active) | 30.9% (active) | 102% (active) | -50.4% (active) | 105% (active) | -8.92% (inactive) |
| C=CCSCC1Nc2cc(Cl)c(S(N)(=O)=O)cc2S(=O)(=O)N1 (stereo not drawn) | 134% (inactive) and 105% (inactive) and 42.5% (inactive) | 102% and 73.3% and 104% | 0.3% (inactive) | 0.6% | -0.2% (inactive) | -11% (inactive) | -0.7% (inactive) | 0.1% (inactive) | 3.27% (inactive) | -6.2% (inactive) | 1.8% (inactive) | 5.8% (inactive) |
| S=P(N1CC1)(N1CC1)N1CC1 | 137% (inactive) and 49.2% (inactive) | 91% and 141% | -0.7% (inactive) | -0.3% | 1.3% (inactive) | 16.4% (inactive) | 35.1% (inactive) | -2.2% (inactive) | 22.3% (inactive) | 33.3% (inactive) | 18.9% (inactive) | -6.76% (inactive) |
| CCN(CC)CCNC(=O)c1cc(Br)c(N)cc1OC | 69.3% (inactive) and 155% (inactive) | 93.9% and 89.2% | 3.8% (inactive) | -1% | -0.6% (inactive) | -24.9% (inactive) | 15.9% (inactive) | 0.5% (inactive) | -0.17% (inactive) | -9.9% (inactive) | -34.1% (inactive) | 12.4% (inactive) |
| Nc1ccc(N=Nc2ccccc2)c(N)n1 | 122% (inactive) and 140% (inactive) and 51.9% (inactive) | 90.8% and 67.3% and 81.9% | 5.9% (inactive) | 3.5% | 0.5% (inactive) | 43.4% (inactive) | 36.8% (inactive) | -4.7% (inactive) | 29% (inactive) | 31.9% (inactive) | 16% (inactive) | 3.23% (inactive) |
| O=C(O)[C@@H]1[C@H]2C[C@H]3c4[nH]c5ccccc5c4CCN3C[C@@H]2CC[C@@H]1O | 106% (inactive) and 85.7% (inactive) | 104% and 83.6% | 0.4% (inactive) | 1.8% | -0.3% (inactive) | -25.2% (inactive) | 9.1% (inactive) | 0.3% (inactive) | -4.53% (inactive) | 13% (inactive) | -18.9% (inactive) | 2.44% (inactive) |
| CC(C)NCC(O)c1ccc2ccccc2c1 (stereo not drawn) | 115% (inactive) and 166% (inactive) and 45.3% (inactive) | 75% and 89% and 106% | 0.7% (inactive) | -1.4% | 9.8% (inactive) | 6.6% (inactive) | -11.2% (inactive) | 1.5% (inactive) | 26.4% (inactive) | 20.9% (inactive) | 19.4% (inactive) | 8.21% (inactive) |
| OC[C@H]1O[C@@H](O[C@@H]2[C@@H](CO)O[C@](O)(CO)[C@H]2O)[C@H](O)[C@@H](O)[C@H]1O | 106% (inactive) and 22.7% (inactive) | 76.4% and 96.6% | 2.4% (inactive) | 1.6% | 0.5% (inactive) | -11.1% (inactive) | -2.5% (inactive) | 0.8% (inactive) | 10% (inactive) | 86.9% (active) | -4.2% (inactive) | 0.0837% (inactive) |
| CCCCC1(COC(=O)CCC(=O)O)C(=O)N(c2ccccc2)N(c2ccccc2)C1=O | 87.9% (inactive) | 101% | 6.3% (inactive) | 4.7% | 2.3% (inactive) | 10.8% (inactive) | -1.7% (inactive) | -1.7% (inactive) | 0.4% (inactive) | -17.1% (inactive) | 9.4% (inactive) | -3.37% (inactive) |
| Cc1c(NC(C)C)c(=O)n(-c2ccccc2)n1C | 102% (inactive) and 160% (inactive) | 100% and 89.9% | 3.6% (inactive) | 7% | 0.4% (inactive) | 3.8% (inactive) | 4% (inactive) | -0.1% (active) | -11% (inactive) | -10% (inactive) | -1.3% (inactive) | 16.7% (inactive) |
| Cc1cc(C(C)(C)C)c(O)c(C(C)(C)C)c1 | 72.6% (inactive) | 95.9% | 1.4% (inactive) | 0.1% | -0.6% (inactive) | -7.15% (inactive) | -2.9% (inactive) | 14.2% (inactive) | 10.4% (inactive) | 3.9% (inactive) | -5.5% (inactive) | 14.6% (inactive) |
